D2 PAM-1: potentiates the human D2 dopamine receptor allosterically | P14416 | DiscoveRx D2 beta-arrestin cells, luminescence, 90 min; 100% = 57 uM dopamine signal | potentiation, % (test concentration not listed) | 360,000 compounds, 0.23% hits | AID 624464; in the data active means potentiation above about 50%; inconclusive means mostly about 30% to 49%
Target sequence (P14416 whole entry, looked up): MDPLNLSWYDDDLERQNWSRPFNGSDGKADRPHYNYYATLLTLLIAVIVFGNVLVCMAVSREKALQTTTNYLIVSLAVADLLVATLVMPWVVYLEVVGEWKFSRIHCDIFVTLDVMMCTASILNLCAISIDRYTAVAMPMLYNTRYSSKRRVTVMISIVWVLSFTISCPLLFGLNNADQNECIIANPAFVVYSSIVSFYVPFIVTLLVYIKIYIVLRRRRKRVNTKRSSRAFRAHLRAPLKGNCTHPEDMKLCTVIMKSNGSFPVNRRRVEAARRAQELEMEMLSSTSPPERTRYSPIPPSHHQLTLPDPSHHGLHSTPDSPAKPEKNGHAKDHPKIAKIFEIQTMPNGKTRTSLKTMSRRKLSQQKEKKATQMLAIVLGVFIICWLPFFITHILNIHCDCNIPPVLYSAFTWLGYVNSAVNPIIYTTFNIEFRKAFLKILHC
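PathHunter beta-arrestin assay in DiscoveRx D2 cells. Compounds were added with an EC20 of dopamine (50 nM final) for 90 min at 37 deg C. Luminescence was read 1 h after detection reagent, with 57 uM dopamine as the EC100 control.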
D2 ag-1: activates the human D2 dopamine receptor; P14416; 360,000 compounds, 0.084% hits; DiscoveRx PathHunter D2 beta-arrestin, luminescence, 90 min; 100% = 57 uM dopamine signal; activation, % (test concentration not listed); AID 624465; in the data active means activation above about 40%; inconclusive means between about 15% and that limit
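Agonist mode: compounds alone added to overnight-plated D2 PathHunter cells for 90 min at 37 C, with 57 uM final dopamine (EC100) defining full response. Beta-arrestin recruitment detected by chemiluminescent reagent, read after 1 h at ambient temperature.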
D2 PAM-2: D2 dopamine receptor (human) potentiation | P14416 | HEK293 T-REx D2, calcium flux, EC20 dopamine potentiation | potentiation, % at 10 µM | 340,000 compounds, 0.34% hits | AID 485347;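 active means potentiation over 3 SD above the plate norm, cut at about 30% in these data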
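Using a no-wash calcium dye in inducible, force-coupled HEK293 Trex cells expressing D2, we tracked fluorescence each second for 180 s after compound, then for 180 s after EC20 dopamine to detect augmented signalling.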
D2 antag: antagonizes the human D2 dopamine receptor; P14416; HEK293 TREx D2 cells, calcium flux, dopamine EC80; inhibition, % at 10 µM; 340,000 compounds, 2% hits; AID 485344; in the data active means inhibition above about 30%; inactive means below that, where a call was filed
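Calcium mobilization kinetics were recorded at 1 s intervals in tetracycline-induced HEK293 T-REx D2 cells, first for 180 s after compound addition and then 180 s after EC80 dopamine.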
D2 ag-2: D2 dopamine receptor (human) agonism. HEK293 T-REx D2 cells, calcium flux agonist mode. activation, % at 2 µM. 340,000 compounds, 0.53% hits. AID 485358;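 active means activation over 3 SD above normal in the single-dose calcium agonist read, cut at about 30% in these data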
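In this primary screen, compounds producing a positive calcium signal within 180 s of addition to tetracycline-induced, force-coupled HEK293 Trex D2 cells are flagged; cells are dye-loaded with a no-wash calcium kit beforehand.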
Hits are given with their value; i = inactive; ? = inconclusive; nt = no result given; ! = a repeat was not active. Most compounds without a hit are left out; they make up all but 2.4% or so of the library.

SMILES	D2 PAM-1	D2 ag-1	D2 PAM-2	D2 antag	D2 ag-2
O=C(COc1ccc(S(=O)(=O)N2CCOCC2)cc1Cl)NCc1ccccn1	i	i	34	i	i
CCOC(=O)c1c(-c2cccc([N+](=O)[O-])c2)csc1NC(=O)C1CCCCC1	?	i	i	i	i
O=C(c1cc(-c2ccccc2)nc2ccccc12)N1CCCC1	i	i	i	i	i
CCCn1c(SCC(=O)N2c3ccccc3CC2C)nnc1-c1ccco1 (configuration not stated)	i	i	43	i	i
Cc1ccc(NC(=O)c2cnc(SCC(=O)N3CCCc4ccccc43)n(C)c2=O)cc1	nt	nt	i	nt	i
O=C(NC1CC2CCCC(C1)N2Cc1cccs1)c1ccc([N+](=O)[O-])cc1 (configuration not stated)	nt	nt	i	57	i
CCC1(C)Cc2nc3sc(C(=O)O)c(N)c3cc2CO1 (configuration not stated)	i	i	i	37	i
CCOC(CNC(=O)Cn1nc(Cc2ccncc2)c2ccccc2c1=O)OCC	i	i	i	i	i
CCOC(=O)c1ccccc1NC(=O)C1CC(=O)N(C2CCCCC2)C1 (configuration not stated)	i	i	i	41	i
CCOC(=O)C1CCCN(S(=O)(=O)c2ccc(C)cc2)C1 (configuration not stated)	i	i	i	i	i
COc1ccc(NC(=O)CC2SC(N3CCOCC3)=NC2=O)c(OC)c1 (configuration not stated)	i	i	nt	nt	nt
CC1c2ccccc2SC(CCCN(C)C)c2ccccc21 (configuration not stated)	i	i	i	50	i
CCCNC(=O)CCSc1nc(-c2ccc3c(c2)OCO3)cc(C(F)(F)F)n1	nt	nt	i	nt	i
COc1ccc(C(C)=O)c(OC(=O)c2ccco2)c1	i	i	39	i	i
Cc1ccc(-n2ncc(C(=O)NCc3cccs3)c2C2CCN(C(=O)OC(C)(C)C)CC2)cc1C	nt	nt	i	nt	i
COC(=O)c1cc(-c2ccc(C)cc2)c2c(=O)n(C)c(=O)n(C)c2n1	nt	nt	i	nt	i
Cc1ccc(C)c(Cn2nc3c4ccccc4n(Cc4ccccc4)cc-3c2=O)c1	i	i	i	30.4	i
CCCCCCCNC(=O)C1(CC2CC(c3ccc(Cl)cc3)=NO2)CCN(C(=O)c2cc(OCC)c(OCC)c(OCC)c2)CC1 (configuration not stated)	i	i	i	43.9	i
CCOC(=O)c1cccnc1SCc1cc(=O)n2ccccc2n1	i	i	i	i	i
Cc1ccc(NC(=O)c2sc3ncn(Cc4cccc(F)c4)c(=O)c3c2C)c(Br)c1	nt	nt	i	nt	i
CC1=C(C#N)C(=O)NC(=O)/C1=C/c1ccc(-c2ccc(S(N)(=O)=O)cc2)o1	i	i	37	i	i
CC(C)(C)OC(=O)N1CCC(c2c(C(=O)NCC3CCN(C4CCCC4)C3)cnn2-c2ccccc2Cl)CC1 (configuration not stated)	i	i	i	46.1	i
CC(C)CN1CCN(Cc2cccn2-c2ccccn2)CC1CCO (configuration not stated)	i	i	i	i	i
COc1cc(NC(=O)CN2C(=O)C(c3ccc(Cl)cc3)=NC23CCCCC3)cc(OC)c1	nt	nt	i	nt	nt
COc1ccc(CCNC(=O)c2cccc(-n3cnc4cccnc43)c2C)cc1OC	nt	nt	i	nt	i
SMILES	D2 PAM-1	D2 ag-1	D2 PAM-2	D2 antag	D2 ag-2
COc1ccc(OC)c(NC(=O)c2ccc(-c3nc(CSc4ccccc4)c(C)o3)cc2)c1	nt	nt	i	nt	i
CN(CCCNC(=O)c1cccn2c(=O)c3ccccc3nc12)Cc1ccccc1	i	i	i	31	i
CCOc1ccc(NC(=O)Cn2nnc(C(=O)NCCc3ccccc3)c2N)cc1	nt	nt	i	nt	i
Cc1ccc(NC(=O)Cn2c(=O)n(CCCCC(=O)NCCc3ccccc3)c(=O)c3ccccc32)cc1	nt	nt	i	nt	i
Cc1ccccc1Cn1c(CN2CCC(C(=O)NCCN(C)C)CC2)cc2ccccc21	nt	nt	i	nt	i
Cc1ccc(OCCSc2nc3ccccc3n2CC(=O)NC(C)C)cc1	nt	nt	i	nt	i
Cc1ccc2oc3c(c(=O)c2c1)C(c1ccccc1F)N(CCCN1CCOCC1)C3=O (configuration not stated)	nt	nt	i	nt	i
Cc1cccc(-c2nc3c4ccccc4nc(N4CCN(c5ccccc5F)CC4)n3n2)c1	nt	nt	i	nt	i
O=C(O)COc1ccc2c3c(c(=O)oc2c1)CCC3	i	i	i	39	i
CCc1ccc(CCC(=O)Nc2ccc(Cl)cc2)o1	i	i	i	42	i
Cc1ccc(NC(=O)C2OCCc3ccccc32)cc1C (configuration not stated)	i	i	i	41.5	i
COc1ccc(O)c(CN2CCN(CCCc3ccccc3)C(CCO)C2)c1 (configuration not stated)	i	i	i	75	i
Cc1ccccc1NC(=O)c1ccno1	i	i	i	32	i
CCCn1c2ccccc2c2cnn(CC(=O)N3CCN(c4ccccc4)CC3)c(=O)c21	nt	nt	i	nt	i
CC1(Cc2cn(CCC#N)c3ccccc23)OCCO1	i	i	i	i	i
CCOc1ccc(OCC(O)CN2CCc3ccccc3C2)cc1 (configuration not stated)	i	i	i	50.1	i
CN(C(=O)c1ccncc1)c1nnc(-c2ccccn2)s1	i	i	i	35	i
CCOC(=O)C1CCN(C(=O)CCc2ccccc2)CC1	i	i	i	i	i
FC(F)(F)c1cccc(OCCN2CCN(Cc3ccccc3)CC2)c1	i	i	i	82	i
CC(C)c1nc(C#N)c(NCCCn2ccnc2)o1	i	i	i	43	i
CCOc1ccc(/C=N/NC(=O)c2cc3c(OC)cc(OC)c(OC)c3[nH]2)cc1	i	i	i	56	i
Cc1nc(NC(=O)c2cc(-n3cnnc3)ccc2Cl)ccc1Br	i	i	i	30	i
COC(=O)CSc1nnc(-c2ccc(S(=O)(=O)NCc3ccccc3Cl)cc2)o1	i	i	i	33.3	i
CC(=O)c1sc(N/N=C\c2cccc(Br)c2)nc1C	92.5	?	i	i	i
Cc1cccc(C(=O)Nc2ccc(OCc3cc(=O)n4ccc(C)cc4n3)cc2)c1	nt	nt	i	nt	i
Cc1ccc(NS(=O)(=O)c2c(C)nc3sccn3c2=O)cc1	i	i	i	i	i
Cc1ccc(N(C(=O)c2csnn2)C(C(=O)NC(C)(C)C)c2cccs2)cc1 (configuration not stated)	i	i	i	i	i
CCc1ccccc1NC(=O)Cn1nnc(C(=O)NCc2cccc(OC)c2)c1N	i	i	69.6!	nt	i
Cc1nn(C(=O)c2cccc(Cl)c2)c(C)c1S(=O)(=O)N1CCOCC1	nt	nt	i	nt	i
Cc1cc2nc(-c3ccc(NC(=O)C(C)C)cc3)oc2cc1C	i	i	i	31.7	i

Compound activity: PubChem BioAssay, National Center for Advancing Translational Sciences (NCATS)
